Where “and” joins values, the source holds several entries; their conditions need not be identical. Equal entries are not always repeated. The whole screen tested about 16,000 compounds, of which about 5,100 (32%) were called active. Another 25% or so got no clear call; they are omitted. The list shows a part of the results. Unmarked numbers belong to inactive results. Calls follow the shape of the dose curve; as a rule, active = well fitted curve in the direction sought with a large enough effect; inconclusive = small, poorly fitted or top-dose-only effect, or effect the other way; inactive = no such curve, though single readings can be large or run the other way.

The AC50 is the concentration giving half of the maximal activity seen.
% is scaled to controls: 0 for no effect and ±100 for the full control effect.

The target in the experiment is Cytochrome P450 3A4 (Homo sapiens) (UniProt P08684). The experiment in a line: Cytochrome panel assay with activity outcomes. The following applies: recombinant CYP, pro-luciferin dealkylation, luminescence, p450-cyp3a4; series mostly up to 57.1 µM; activity, negative = inhibition: at the top concentration.
Chain of Cytochrome P450 3A4 (Homo sapiens) (P08684 whole entry, looked up): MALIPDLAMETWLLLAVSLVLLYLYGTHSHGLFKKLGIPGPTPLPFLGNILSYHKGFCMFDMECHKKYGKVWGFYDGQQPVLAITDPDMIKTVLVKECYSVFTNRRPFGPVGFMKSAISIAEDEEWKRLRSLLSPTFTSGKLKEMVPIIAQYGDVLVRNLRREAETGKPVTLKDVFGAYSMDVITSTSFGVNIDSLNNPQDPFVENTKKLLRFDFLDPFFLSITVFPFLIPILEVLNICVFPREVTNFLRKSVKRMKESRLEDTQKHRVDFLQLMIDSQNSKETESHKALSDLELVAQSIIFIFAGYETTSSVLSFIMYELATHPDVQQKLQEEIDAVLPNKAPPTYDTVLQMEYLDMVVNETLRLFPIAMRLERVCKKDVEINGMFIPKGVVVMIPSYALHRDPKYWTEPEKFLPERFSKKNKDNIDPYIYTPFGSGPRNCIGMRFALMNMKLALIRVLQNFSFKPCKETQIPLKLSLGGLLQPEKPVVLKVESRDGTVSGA
In the case of `N#Cc1cccc(-c2nc(Nc3ccccc3)c3ccccc3n2)c1`, the AC50 entry was “inactive”. Consider `CC(=O)NC1=NC(=O)CS1`, for which the “activity, negative = inhibition” value was -4.9%. For the compound `COCCCN1C(=O)C(=O)/C(=C(/O)c2ccc(OC(C)C)c(C)c2)C1c1ccncc1` (centres undefined), the “activity, negative = inhibition” value was -21.3%. For the compound `COCCn1c(=O)c(-c2ccc(Cl)cc2)nc2cnc(OC)nc21`, the AC50 is 7.94 µM (active). With `CO[C@@H]1COC(=O)CCC[C@@H](C)[C@H](OC)COC(=O)CCC[C@H]1C`, the activity, negative = inhibition was -19.8% [at 11.4 µM]. `CO/N=C(\C(=O)N[C@@H]1C(=O)N2C(C(=O)O)=C(COC(N)=O)CS[C@@H]12)c1ccco1`: the activity, negative = inhibition was 18.5% [at 25.6 µM]. Consider `Cc1cccc(Cc2c(C)nc3nc(SCC(=O)NCc4ccco4)nn3c2C)c1`, for which the AC50 was 11.2 µM (active). As to `O=c1ccn(-c2cccc(C(F)(F)F)c2)nc1-c1ccn(-c2ccccc2F)n1`, the AC50 was 10 µM (active). As for `CCOC(=O)Nc1ccc2c(c1)OCO2`, the AC50 is 14.1 µM (active). As to `CNc1nc(C)cc(C)c1S(=O)(=O)c1ccc(Cl)cc1`, the AC50 is 4.47 µM (active). Regarding `CCCCCC(=O)O[C@H](CC(=O)O)C[N+](C)(C)C`, the “activity, negative = inhibition” value is -10.6%.

For `CC(=O)NCCNc1nc(-c2ccc3c(c2)OCO3)nc2ccccc12`, the AC50 is 3.98 µM (active). Regarding `CC(C)(C)Nc1nc(N2CCCC2)nc(N2CCCC2)n1`, the activity, negative = inhibition was 11.3% [at 2.29 µM]. As for `CNC[C@H](O)[C@H](O)[C@H](O)[C@H](O)CO`, the activity, negative = inhibition was -7.18% [at 25.6 µM]. In the case of `C[C@@H]1CCCC(CC(=O)O)(CC(=O)O)C1`, the activity, negative = inhibition was -9.8% [at 11.4 µM]. On the same count and under the same terms, next, `COCCn1c(=O)c(-c2ccccc2)nc2cncnc21`: -40%.

For the compound `Oc1ccc2ccccc2c1/C=C\c1ccc2c(Br)cc(Br)c(O)c2n1`, the activity, negative = inhibition was -13.3% [at 11.4 µM]. `C=CCNc1oc(/C=C/c2ccccc2)nc1C#N`: the AC50 is 15.8 µM (active). Take `N=C(N)[C@H](N=Nc1ccccc1)C(N)=O`: the activity, negative = inhibition is -11.5% [at 11.4 µM]. Regarding `Cc1cccc(NC(=S)NNC(=O)CC(C)O)c1C` (centres undefined), the “activity, negative = inhibition” value is -9.46%. On to `NC(N)=N[C@@H]1C(O)[C@H](N=C(N)N)[C@@H](O)C(O)[C@H]1O` (some centres undefined), for which the activity, negative = inhibition is 12.2% [at 11.4 µM]. Turning to `CCN(CC)C(=O)c1cc2cc([N+](=O)[O-])ccc2s1`, the activity, negative = inhibition is 20.4% [at 11.4 µM].

With `CCN1C(=O)[C@H]2[C@H]3[C@H](O)[C@H](O)C/C(=N/O[C@@H]4O[C@@H](COC(C)=O)[C@@H](OC(C)=O)[C@@H](OC(C)=O)[C@H]4OC(C)=O)[C@@H]3CC[C@@H]2C1=O`, the activity, negative = inhibition is -19.3% [at 11.4 µM]. On to `CCOc1ccc(OCC)c(NC(=O)C2CCCN(S(=O)(=O)c3cccs3)C2)c1` (centres undefined), for which the half-maximal activity concentration (AC50) was 5.62 µM (active).

In the case of `COc1ccc(-c2csc(N3C(=N)SCC3=O)n2)cc1`, the “activity, negative = inhibition” value is -23.4%. In the case of `CC[C@]1(O)C[C@@H]2CN(CCc3c([nH]c4ccccc34)[C@](C(=O)OC)(c3cc4c(cc3OC)N(C)[C@H]3[C@](O)(C(=O)OC)[C@@H](C(=O)OC)[C@@]5(CC)C=CCN6CC[C@@]43[C@@H]65)C2)C1`, the AC50 is 15.8 µM (active). As to `COc1ccc2c(c1)c(CC(=O)OCC(=O)O)c(C)n2C(=O)c1ccc(Cl)cc1`, the “activity, negative = inhibition” value was -11.9% [at 25.6 µM]. With `COc1ccc(/C=N/NC(=O)c2cc(-c3ccc(C)cc3C)nc3ccccc23)cc1COC(C)=O`, the activity, negative = inhibition is 14.1% [at 0.457 µM]. Turning to `CN(Cc1ccco1)c1ncnc2ccc(-c3ccccc3Cl)cc12`, the AC50 is 15.8 µM (active). Consider `CN1CCN(c2ncc3nc(-c4cccs4)c(=O)n(-c4ccccc4)c3n2)CC1`, for which the AC50 was 31.6 µM (active). On the same count and under the same terms, next, `O=C(c1ccncc1)N1CCC2(CCCN(Cc3ccccc3)C2)CC1`: 10 µM (active); `Cc1ccc(Nc2nnc(-c3ccc4c(c3)OCO4)o2)c(C)c1`: 3.16 µM (active). Take `CCN(/C=N/c1sc2c(c1C#N)CCCCC2)CC`: the activity, negative = inhibition is -17.6% [at 2.29 µM]. Turning to `Cc1cccc(C)c1OCC(O)CNC(C)(C)C` (centres undefined), the “activity, negative = inhibition” value is -9.33%. Consider `O=C(CCc1ccc(S(=O)(=O)NC2CCCCC2)cc1)N(Cc1ccccc1)Cc1ccccc1`, for which the AC50 was 3.16 µM (active).

With `CN(Cc1ccco1)c1ncnc2ccc(-c3cccnc3)cc12`, the AC50 is 3.98 µM (active). Consider `Cc1ccc(C(=O)Oc2cc(C)n(C)c(=O)c2)cc1`, for which the “activity, negative = inhibition” value was -2.99%. Turning to `O=c1n(-c2ccccc2)c(=O)n2n1CC[C@H]1/C(=N\OC[C@@H](O)COCc3ccco3)[C@H]3O[C@@H]3[C@@H](O)[C@@H]12`, the activity, negative = inhibition is -24.1% [at 11.4 µM] and -23% [at 11.4 µM]. In the case of `O=C1N=C(N2CCOCC2)S/C1=C/c1cccs1`, the activity, negative = inhibition was -4.33% [at 2.29 µM].

With `COc1ccc(C(=O)NCCCN2CCOCC2)cc1OC`, the “activity, negative = inhibition” value is -3.95%.

Turning to `CCCC12CN3CC(CCC)(CN(C1)C3C(O)C(O)C(O)CO)C2=O` (centres undefined), the “activity, negative = inhibition” value was 0.643% [at 11.4 µM].

On to `Cc1c(NC(=O)CSc2nnc3c4ccccc4n(CCc4ccccc4)c3n2)c(=O)n(-c2ccccc2)n1C`, for which the AC50 was 10 µM (active). `COC(=O)C(NC(=O)c1ccc(Cl)cc1)(Nc1nc(C)cs1)C(F)(F)F` (centres undefined): the AC50 was 14.1 µM (active).

With `COc1cc(/C=C/C(=O)Nc2cc(C(F)(F)F)ccc2Cl)cc(OC)c1OC`, the activity, negative = inhibition is -14.2% [at 11.4 µM]. Regarding `COc1cc(C2C(C#N)=C(N)OC3=C2C(=O)CCC3)c([N+](=O)[O-])cc1OC` (centres undefined), the AC50 was 11.2 µM (active). Still for that read-out and setting: the result for `CN(C)c1ccc(-c2cc(NCc3cccnc3)ncn2)cc1` reads 3.16 µM (active). Take `CC(=O)c1c(C)[nH]c(C(=O)COc2ccc(C#N)cc2)c1C`: the AC50 is 3.16 µM (active). Turning to `O=c1cnc2cnc(Oc3ccccc3)nc2n1CCc1ccccc1`, the “activity, negative = inhibition” value was -22.3%. On to `O=S1(=O)OC(c2ccc(O)cc2)(c2ccc(O)cc2)c2ccccc21`, for which the activity, negative = inhibition was -11.8% [at 11.4 µM]. Consider `COc1ccc2[nH]cc(CCNc3ccnc(-c4ccc(N(C)C)cc4)n3)c2c1`, for which the AC50 is 5.01 µM (active).

For the compound `Cc1cccc(N2CCN(c3ccc(NC(=O)/C=C(/C(=O)O)c4ccccc4)cc3)CC2)c1`, the “activity, negative = inhibition” value is 0.321% [at 2.29 µM]. Take `COC(=O)N1CCC2(CCCN(C(=O)Nc3ccccc3)C2)CC1`: the “activity, negative = inhibition” value is -23.6%. In the case of `O=C(Nc1cccc(OC(=O)c2ccco2)c1)c1ccco1`, the activity, negative = inhibition was 3.14% [at 11.4 µM]. For the compound `C[C@@H]1CCC[C@H](C)N1`, the activity, negative = inhibition was -0.959% [at 25.6 µM]. Regarding `CCCC(=O)Nc1c(C)n[nH]c1C`, the “activity, negative = inhibition” value was -12.2%. For the compound `O=C(Nc1cccc2ncccc12)c1ccc(-c2ccc(Br)cc2)o1`, the half-maximal activity concentration (AC50) is 2.82 µM (active). On the same count and under the same terms, next, `COC(=O)[C@@]1(Cc2ccc(F)cc2)[C@H]2c3cc(C(=O)N(C)C)n(Cc4ccc(C)o4)c3C[C@H]2CN1C(=O)c1ccccc1`: 2.51 µM (active); `N#Cc1cccc(-c2nccc(NCc3cccs3)n2)c1`: 10 µM (active).

Regarding `CCOc1ccc(CCNC(=O)CCCN2C(=O)c3ccccc3C2=O)cc1OCC`, the AC50 is 7.08 µM (active). Same read-out and setting: the result for `COc1ccc(-n2ccnc2SCC(=O)Nc2ccc(OC)cc2OC)cc1` reads 3.98 µM (active); that for `CC(C)(Sc1ccc(CCN(CCCCC2CCCCC2)C(=O)NC2CCCCC2)cc1)C(=O)O`, 3.98 µM (active).

As for `Cc1cccc([C@@H]2CN(C)CCc3c2cc(O)c(O)c3Cl)c1`, the “activity, negative = inhibition” value was 7.75%.

As for `CCc1cc(C(c2ccccc2OC)N2CCOCC2)c(NC(=O)c2ccccc2)s1` (centres undefined), the AC50 was 4.47 µM (active). For the compound `COc1cc(CNC2CCCC2)cc(Cl)c1OCc1ccccc1Cl`, the AC50 was 5.62 µM (active). As to `CCCC[C@@H]1C[C@H]1C(NC(=O)c1ccccc1)c1ccc(Cl)cc1` (some centres undefined), the AC50 is 3.98 µM (active). Regarding `[O-][N+](CCO)(CCO)c1ncnc2nc[nH]c12`, the activity, negative = inhibition is -0.379% [at 11.4 µM]. As for `CCn1c(=O)cc(SCC(=O)N2CCN(C(=O)c3ccco3)CC2)c2ccccc21`, the AC50 is 7.08 µM (active). Consider `COc1ccccc1-c1ccc2ncnc(N3CCN(C)CC3)c2c1`, for which the AC50 was 3.16 µM (active). Take `CC(C)(C)N1C(=O)[C@H]2[C@H]3[C@H](O)[C@H](O)C/C(=N/NC(=O)OCc4ccccc4)[C@H]3CC[C@@H]2C1=O`: the activity, negative = inhibition was -22.6% [at 11.4 µM].
